The values that follow come from PubChem BioAssay (NCI).

SMILES strings stand for the structures. The panel holds about 83,000 compounds, 20% with a hit somewhere; the sample as a whole holds those more often.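 Method: cells in 96-well plates; compound added at one concentration; 48 h incubation; percent growth measured; values under 10 scored active.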 Unmarked numbers belong to inactive results. Calls of active or inactive are those of the source.

Test in all cases: NCI-60 one-dose screen, 48 h (100 = growth as untreated, 0 = no growth, -100 = all killed)
For one experiment, the system named is 786-0 renal. The conditions noted are these: 10 µM unless noted.
The test system of the next experiment is DU-145 prostate. As to conditions: 10 µM unless noted.
In another experiment the test system is MDA-MB-231 breast. The conditions noted are these: 10 µM unless noted.
The test system of the next experiment is SF-268 CNS. The conditions noted are these: 10 µM unless noted.
A further experiment concerns SF-539 CNS. As to conditions: 10 µM unless noted.
The next experiment has as its system M14 melanoma. The conditions noted are these: 10 µM unless noted.
Another experiment relates to HCT-15 colon. The conditions noted are these: 10 µM.
The subject of another experiment is SNB-19 CNS. The conditions noted are these: 10 µM unless noted.
Another experiment has as its system UACC-62 melanoma. The conditions noted are these: 10 µM unless noted.
The test system of a further experiment is SN12C renal. The conditions noted are these: 10 µM unless noted.
For another experiment, the system named is ACHN renal. The conditions noted are these: 10 µM unless noted.
In the next experiment the test system is MOLT-4 leukemia. As to conditions: 10 µM.
The test system of a further experiment is OVCAR-8 ovarian. The conditions noted are these: 10 µM unless noted.
For another experiment, the system named is SK-OV-3 ovarian. As to conditions: 10 µM unless noted.
The next experiment deals with NCI/ADR-RES ovarian. As to conditions: 10 µM unless noted.
For the next experiment, the system named is T-47D breast. The conditions noted are these: 10 µM unless noted.
The next experiment has as its system MDA-MB-435 melanoma. The conditions noted are these: 10 µM unless noted.
A further experiment has as its system SW-620 colon. The conditions noted are these: 10 µM unless noted.
The next experiment has as its system HCT-116 colon. The conditions noted are these: 10 µM unless noted.
For a further experiment, the system named is KM12 colon. The conditions noted are these: 10 µM unless noted.

Turning to `COc1cc(N(CCCl)CCCl)ccc1C=Nc1ccccc1C(=O)O`, the growth is 110% in the experiment on 786-0 renal; 104% with DU-145 prostate; 96.8% in the experiment on MDA-MB-231 breast; 103% in the experiment on SF-268 CNS; 102% in the experiment with SF-539 CNS; 98.2% in the experiment with M14 melanoma. The growth in the experiment with HCT-15 colon was 97.7%; with SNB-19 CNS it was 97.2%; with UACC-62 melanoma it was 96.4%; with SN12C renal it was 99.2%; in the experiment with ACHN renal it was 97%; in the experiment on MOLT-4 leukemia, 97.2%. Also, the growth is 92.9% with OVCAR-8 ovarian; 105% with SK-OV-3 ovarian; 102% in the experiment with NCI/ADR-RES ovarian; 97.6% in the experiment on T-47D breast; 102% in the experiment with MDA-MB-435 melanoma; 91.6% in the experiment with SW-620 colon. Further, the growth was 108% in the experiment on HCT-116 colon and 71.1% in the experiment on KM12 colon.

Consider `O=CC(Br)C(Br)c1ccccc1` (stereo not given), for which the growth with 786-0 renal was 106%; in the experiment on DU-145 prostate it was 77%; in the experiment with MDA-MB-231 breast it was 96.5%; with SF-268 CNS, 95.7%; in the experiment with SF-539 CNS, 94%; in the experiment with M14 melanoma it was 91.8%. Moreover, the growth in the experiment on HCT-15 colon is 78.1%; in the experiment on SNB-19 CNS, 96%; in the experiment on UACC-62 melanoma, 87.4%; in the experiment on SN12C renal, 86.7%; in the experiment with ACHN renal it was 86.2%; with MOLT-4 leukemia it was 16.6%. The growth in the experiment with OVCAR-8 ovarian is 85.6%; with SK-OV-3 ovarian, 109%; in the experiment on NCI/ADR-RES ovarian it was 100%; in the experiment on T-47D breast, 37.2%; in the experiment on MDA-MB-435 melanoma, 99.3%; with SW-620 colon, 19.5%. Moreover, the growth in the experiment on HCT-116 colon is 2.83% (active); with KM12 colon, 96.1%.

Regarding `CC(C)(C)N(Cc1ccccc1)N=O`, the growth is 99% with 786-0 renal; 107% in the experiment with DU-145 prostate; 91.9% with MDA-MB-231 breast; 108% with SF-268 CNS; 99% in the experiment with SF-539 CNS; 103% in the experiment on M14 melanoma. Further, the growth with HCT-15 colon was 103%; in the experiment on SNB-19 CNS, 97%; in the experiment on UACC-62 melanoma, 103%; in the experiment on SN12C renal, 91.9%; in the experiment on ACHN renal, 104%; in the experiment on MOLT-4 leukemia, 104%. In addition, the growth with OVCAR-8 ovarian is 95.7%; with SK-OV-3 ovarian, 96.2%; in the experiment with NCI/ADR-RES ovarian it was 113%; with T-47D breast it was 97.3%; in the experiment on MDA-MB-435 melanoma it was 102%; with SW-620 colon, 101%. Further, the growth in the experiment with HCT-116 colon is 106%; with KM12 colon, 104%.

Consider `O=C(O)C1(Br)CC12c1ccccc1-c1ccccc12` (stereo not given), for which the growth with 786-0 renal was 101%; in the experiment with DU-145 prostate, 111%; in the experiment on MDA-MB-231 breast, 115%; in the experiment with SF-268 CNS, 100%; in the experiment on SF-539 CNS, 103%; with M14 melanoma, 102%. Besides, the growth in the experiment on HCT-15 colon was 101%; with SNB-19 CNS, 104%; with UACC-62 melanoma, 103%; in the experiment with SN12C renal, 107%; with ACHN renal, 99%; in the experiment on MOLT-4 leukemia, 86%. The growth in the experiment on OVCAR-8 ovarian was 99.6%; in the experiment with SK-OV-3 ovarian it was 101%; in the experiment with NCI/ADR-RES ovarian, 104%; in the experiment with T-47D breast, 82.5%; in the experiment with MDA-MB-435 melanoma, 108%; in the experiment on SW-620 colon it was 111%. Besides, the growth in the experiment on HCT-116 colon was 100%; in the experiment on KM12 colon it was 99.7%.

Take `n1nc(-c2nonc2-c2nn[nH]n2)n[nH]1`: the growth in the experiment with 786-0 renal is 99%; with DU-145 prostate, 103%; with MDA-MB-231 breast it was 105%; in the experiment with SF-268 CNS, 122%; with SF-539 CNS, 115%; in the experiment with M14 melanoma, 115%. Further, the growth in the experiment with HCT-15 colon was 106%; in the experiment on SNB-19 CNS, 105%; in the experiment with UACC-62 melanoma, 107%; in the experiment on SN12C renal it was 102%; with ACHN renal it was 115%; in the experiment on MOLT-4 leukemia it was 110%. Also, the growth is 109% in the experiment with OVCAR-8 ovarian; 115% with SK-OV-3 ovarian; 104% with NCI/ADR-RES ovarian; 105% in the experiment with T-47D breast; 97.7% in the experiment with MDA-MB-435 melanoma; 107% in the experiment on SW-620 colon. For the same compound, the figures for the growth in the experiment with HCT-116 colon and in the experiment with KM12 colon were 106% and 118%, respectively.

With `CC1([N+](=O)[O-])COP(=O)(Nc2ccc(F)cc2)OC1` (stereo not given), the growth is 102% in the experiment on 786-0 renal; 106% in the experiment on DU-145 prostate; 118% in the experiment on MDA-MB-231 breast; 99.7% in the experiment on SF-268 CNS; 103% in the experiment with SF-539 CNS; 101% in the experiment with M14 melanoma. For the same compound, the growth in the experiment with HCT-15 colon is 104%; in the experiment on SNB-19 CNS it was 107%; in the experiment with UACC-62 melanoma, 109%; in the experiment with SN12C renal, 111%; in the experiment with ACHN renal, 98.8%; with MOLT-4 leukemia, 83%. Further, the growth was 101% in the experiment with OVCAR-8 ovarian; 101% in the experiment with SK-OV-3 ovarian; 102% with NCI/ADR-RES ovarian; 82.9% in the experiment on T-47D breast; 110% in the experiment on MDA-MB-435 melanoma; 102% in the experiment on SW-620 colon. Besides, the values for the growth with HCT-116 colon and in the experiment on KM12 colon were 99.4% and 95.8%, respectively.

Turning to `Clc1ccc(SSC(Cl)(Cl)Cl)cc1`, the growth with 786-0 renal was 106%; in the experiment on DU-145 prostate, 114%; in the experiment on MDA-MB-231 breast, 116%; in the experiment with SF-268 CNS, 104%; with SF-539 CNS it was 103%; in the experiment on M14 melanoma it was 107%. Besides, the growth in the experiment on HCT-15 colon is 112%; in the experiment with SNB-19 CNS, 121%; in the experiment on UACC-62 melanoma it was 116%; in the experiment on SN12C renal, 102%; in the experiment with ACHN renal it was 102%; with MOLT-4 leukemia, 99.7%. In addition, the growth in the experiment with OVCAR-8 ovarian is 107%; in the experiment on SK-OV-3 ovarian, 115%; in the experiment on NCI/ADR-RES ovarian it was 117%; with T-47D breast, 114%; in the experiment with MDA-MB-435 melanoma it was 105%; in the experiment with SW-620 colon, 97.6%. For the same compound, the figures for the growth in the experiment on HCT-116 colon and in the experiment with KM12 colon were 101% and 108%, respectively.

For `CC[C@]12C=CCN3CC[C@@]4(c5ccc(OC)cc5N(C)[C@H]4[C@@](O)(C(=O)OC)[C@@H]1OC(=O)CCCN1CCN(CCCC(=O)O[C@@H]4[C@]5(CC)C=CCN6CC[C@@]7(c8ccc(OC)cc8N(C)[C@H]7[C@@]4(O)C(=O)OC)[C@@H]65)CC1)[C@@H]32`, the growth is -81.9% (active) in the experiment with 786-0 renal; -90.6% (active) with DU-145 prostate; -89.6% (active) in the experiment on MDA-MB-231 breast; -82.6% (active) in the experiment on SF-268 CNS; -95.5% (active) in the experiment with SF-539 CNS; -80.6% (active) with M14 melanoma. Besides, the growth is -74.3% (active) in the experiment with HCT-15 colon; -93.9% (active) with SNB-19 CNS; -87.7% (active) in the experiment with UACC-62 melanoma; -81.4% (active) in the experiment with SN12C renal; -83.3% (active) with ACHN renal; -62.9% (active) with MOLT-4 leukemia. The growth in the experiment on OVCAR-8 ovarian was -71.1% (active); in the experiment with SK-OV-3 ovarian, -88.7% (active); with NCI/ADR-RES ovarian it was -40.6% (active); in the experiment on T-47D breast, -68.3% (active); with MDA-MB-435 melanoma, -89.3% (active); with SW-620 colon it was -81.9% (active). Also, the growth with HCT-116 colon is -84% (active); in the experiment on KM12 colon it was -73.9% (active).
